According to PubChem BioAssay AID624330 (Southern Research Specialized Biocontainment Screening …, 2012):
The whole screen tested about 340,000 compounds, of which about 2,100 (0.62%) were called active.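 The calls were made as follows: active = first-screen hits whose inhibition reached a set limit at any dose in the follow-up dose series; inconclusive = inhibition above the set first-screen limit but never retested; inactive = the rest.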 Not all results are given here. Potency and affinity values are given separately.

Target: Rac GTPase-activating protein 1 (Homo sapiens) (UniProt Q9H0H5)
Assay: MgcRacGAP GTPase-activating activity inhibitors, confirmation, biochemical, ADP Hunter fluorescence, primary and confirmatory (AID 624330);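 also: fluorescence reports GDP produced by GAP-driven GTP hydrolysis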
Conditions: MgcRacGAP-stimulated Rac1 GTP hydrolysis, at 30 µM, hits give high values, GST-tagged Rac1 F28L mutant substrate

Chain of Rac GTPase-activating protein 1 (Homo sapiens) (Q9H0H5 whole entry, looked up): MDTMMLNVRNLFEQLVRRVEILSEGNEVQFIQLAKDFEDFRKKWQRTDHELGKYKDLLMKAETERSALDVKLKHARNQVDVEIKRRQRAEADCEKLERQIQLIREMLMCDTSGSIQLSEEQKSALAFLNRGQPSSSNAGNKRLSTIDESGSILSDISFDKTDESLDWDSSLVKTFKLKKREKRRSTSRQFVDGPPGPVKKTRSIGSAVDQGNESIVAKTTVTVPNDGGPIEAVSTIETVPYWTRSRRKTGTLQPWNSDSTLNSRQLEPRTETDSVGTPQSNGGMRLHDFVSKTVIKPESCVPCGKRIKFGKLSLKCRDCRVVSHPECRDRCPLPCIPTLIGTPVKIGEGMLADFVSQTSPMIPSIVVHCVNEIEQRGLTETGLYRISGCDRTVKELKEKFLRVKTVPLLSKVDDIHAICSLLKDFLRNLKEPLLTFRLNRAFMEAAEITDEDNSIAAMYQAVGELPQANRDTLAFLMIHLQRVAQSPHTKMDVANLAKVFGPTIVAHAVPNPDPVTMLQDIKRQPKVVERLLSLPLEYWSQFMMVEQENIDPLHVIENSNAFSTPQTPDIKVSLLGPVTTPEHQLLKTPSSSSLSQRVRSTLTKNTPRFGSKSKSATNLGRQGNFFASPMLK

inhibition, inactive:
Cc1nc(N)c2c(Cc3cccc4ccccc34)nn(C(C)(C)C)c2n1 2.87%
COc1ccccc1CN(C)C(=O)c1sccc1-c1ccccc1 -0.12%
Cc1ccc(/C(N)=N/OC(=O)c2ccc3ccccc3c2)cc1 7.71%
O=C(NCCCN1CCOCC1)c1cc(-c2ccc(F)cc2)on1 5.56%
C/C(=N/NC(=O)CNC(=O)c1cccs1)c1ccc(Cl)cc1 5.28%
COc1ccc2c(c1)CCc1sc(NC(=O)c3ccco3)nc1-2 9.86%
Oc1ccc2ccccc2c1/C=N/c1nc2c(s1)CCCC2 16%
COc1cccc(C=Nc2cc(C)on2)c1O 10.4%
COc1ccc2c(c1)Cc1sc(NC(=O)c3ccccc3)nc1-2 15.1%
COc1cccc(C=Nc2ccc3c(c2)CCC3)c1O 6.65%
COc1ccc(N=Cc2c(O)ccc3ccccc23)cc1 14.5%
COc1ccc(Cl)cc1NC(=O)CN(C)C(=O)CCCNC(=O)c1ccc(Cl)cc1 -0.09%
CN(C)CCNC(=S)Nc1ccc(Cl)cc1 10.1%
CC(=O)c1ccc(OCc2cc(C(=O)N3CC[C@@H]4CCCC[C@H]4C3)no2)cc1 8.61%
COc1ccccc1NC(=O)CSc1nnc(-c2ccoc2C)n1CC1CCCO1 (stereo not given) 9.62%
CCCN(CCC)Cc1c(C(=O)N/N=C/c2ccoc2)nnn1-c1nonc1N 6.21%
S=C(NC1CCCCC1)N1CCN(C2CCCCC2)CC1 6.75%
O=C(CSc1nc(Cc2ccccc2)nc2ccccc12)Nc1nc2c(s1)CCCC2 18.2%
COc1ccc(N2CCN(C(=O)NCc3ccc(OC)c(OC)c3)CC2)cc1 23.4%
COc1cc(CNc2ccc(N3CCN(C(C)=O)CC3)cc2)ccc1OCc1ccc(F)cc1 28.5%
COc1cc(CNc2ccc(N3CCCC3)cc2)ccc1OCc1ccccc1 7.32%
COc1ccc(N2CCN(C(=O)Cc3ccc(OC)c(OC)c3)CC2)cc1 21.6%
O=C(COc1ccccc1)NCC(c1ccco1)N1CCN(c2ccccc2)CC1 (stereo not given) -2.01%
CCCCCC(=O)Nc1ccc(N2CCOCC2)c(S(=O)(=O)Nc2ccc(OC)cc2)c1 10.2%
CC(=O)Nc1c(-c2ccccc2)nc2ncccn12 16.1%
CCN(CC)C(=O)Cn1cc(C(=O)C(=O)N(C)C2CCN(C)CC2)c2ccccc21 0.15%
S=C(NCCN1CCOCC1)N/N=C/c1ccccc1 6.95%
COc1cc(OC)c(OC)cc1/C=N/NC(=S)NCCN1CCOCC1 -4.53%
COc1cc(/C=N/NC(=S)NCCN2CCOCC2)cc(OC)c1O 15.1%
S=C(NCCCN1CCOCC1)Nc1ccc(Nc2ccccc2)cc1 36.5%
COc1cc(/C=N/NC(=S)NCCN2CCOCC2)cc(OC)c1OC 7.18%
Fc1ccc(NC(=S)NCCN2CCOCC2)cc1 4.64%
O=S(=O)(c1cccc(-c2nc3ccccc3s2)c1)N1CCCC1 4.17%
Cc1cc(C(=O)N(NC(=O)C(C)C)c2ccccc2)cs1 5.75%
C=CCn1c(=O)c(C(=O)Nc2ccc(C)cn2)c(O)c2ccccc21 7.02%
CCOc1ccc(C(C(=O)NCC2CCCO2)N(Cc2ccccc2)C(=O)c2snc(C(N)=O)c2N)cc1 (stereo not given) 6.27%
C=CCc1cc(C=O)cc(OCC)c1O 4.85%
C=CCc1cc(/C=N/n2cnnc2)cc(OCC)c1O 8.86%
CSc1sc2ccccc2[n+]1CCCS(=O)(=O)[O-] 6.67%
CCC(/C=C1\Oc2ccc(OC)cc2N1C)=C\c1sc2ccccc2[n+]1CCCS(=O)(=O)[O-] 20.6%
O=C(COC(=O)c1cc(S(=O)(=O)N2CCOCC2)ccc1Cl)NCc1ccccc1 -0.98%
O=C(COC(=O)/C=C/c1ccc([N+](=O)[O-])cc1)Nc1ccc2[nH]c(=O)[nH]c2c1 8.57%
COc1ccc(Br)cc1CN(C)CC(=O)NCCc1ccc(S(N)(=O)=O)cc1 -1.98%
COc1ccc(Br)cc1CN(C)CC(=O)NCc1ccc(F)cc1 30.8%
COc1cccc(CNS(=O)(=O)c2ccc(N3CCCC3=O)cc2)c1 1.52%
Cc1ccccc1NC(=O)c1cccc(S(=O)(=O)N2CCCCC2)c1 3.86%
CC(C)C(O)(CC#CCN1CCCC1)c1ccccc1 (stereo not given) 6.41%
CCn1cc(CN2CCC(C(=O)Nc3cccc(-c4cccc(OC)c4)c3)CC2)c(C)n1 4.15%
Cc1ccc(OCCOC(=O)Cn2nc(C)c([N+](=O)[O-])c2C)cc1 7.43%
Cc1cccc(C)c1OCC(O)CN1CCN(c2ccccc2)CC1 (stereo not given) 4.36%
O=C(Oc1ccc(/C=N/n2cnnc2)cc1)c1cccc([N+](=O)[O-])c1 13.5%
Cc1cccc(C(=O)Oc2ccc(/C=N/NC(=O)Cc3ccc([N+](=O)[O-])cc3)cc2)c1 1.03%
CC1=NNC(=O)C1CC(=O)N/N=C/C(C)=C/c1ccccc1 (stereo not given) 13.2%
Cn1c(=O)c2c(nc(CN3CCCCC3)n2CCc2ccccc2)n(C)c1=O 18.6%
Cc1ccc(OCC(=O)N2CCN(S(=O)(=O)c3ccccc3[N+](=O)[O-])CC2)cc1 5.54%
COc1ccc(/C=N/NC(=O)CCCC(=O)NC2CCCCC2)cc1 2.54%
CCCOc1ccc(/C=N/NC(=O)C(C)Sc2ccccn2)cc1OCC (stereo not given) 9.98%
COC(=O)c1ccc(/C=N/NC(=O)CC(=O)NC2CCCCC2)cc1 -3.55%
Cc1ccc(/C=N/NC(=O)NN(C)c2ncc(C(F)(F)F)cc2Cl)cc1 4.41%
COc1ccc(/C=N/NC(=O)CC(=O)NC2CCCCC2)cc1 6.51%
C=CCOc1ccc(/C=N/NC(=O)C(C)Sc2ccccn2)cc1OC (stereo not given) 6.97%
CN(NC(=O)Nc1ccc(Cl)cc1)c1ncc(C(F)(F)F)cc1Cl 7.17%
COc1cc(/C=N/NC(=O)CCC(=O)NC2CCCCC2)ccc1C 9.37%
CCS(=O)(=O)N1CCC(C(=O)Nc2cc(Cl)ccc2O)CC1 6.74%
Cn1cc(CN2CCCC(C(=O)c3nccn3C)C2)c(-c2cccc(Cl)c2)n1 (stereo not given) 0.46%
COc1ccc(C)c2sc(N(CCCN(C)C)C(=O)CS(=O)(=O)c3ccc(F)cc3)nc12 2.17%
CCOC(=O)Cc1nnc(NC(=O)CSc2ccc(Cl)cc2)s1 0.78%
COc1ccc(C(=O)O/N=C(/c2ccccc2)c2ccncc2)cc1 4.95%
COc1ccc(C2C(=O)c3ccccc3C2=Nc2ccc(Br)cc2)cc1 (stereo not given) 8.86%
CCC(C)[C@H](NC(=O)OC(C)(C)C)C(=O)N/N=C/c1ccc2cc(OC)ccc2n1 (stereo not given in full) 7.33%
NS(=O)(=O)c1ccc(NC(=O)COC(=O)CCCN2C(=O)c3cccc4cccc(c34)C2=O)cc1 1.26%
Cc1cc(C(=O)Nc2ccc(F)cc2F)on1 9.92%
CCn1c(SCC(=O)NCc2ccc(F)cc2)nc2c(c1=O)SC(C)C2 (stereo not given) 18%
CCOc1cc(/C=N/NC(=O)C(=O)N/N=C/c2ccc(O)c(OCC)c2)ccc1O 10.8%
O=C(CSc1cccc2cccnc12)N/N=C/c1cccc(O)c1 3.05%
COc1cccc(/C=N/NC(=S)NC2CC3CCC2C3)c1OC (stereo not given) -1.35%
Oc1ccc(/C=N/NC(=S)NC2CC3CCC2C3)cc1 (stereo not given) 16.9%
COc1cccc(/C=N/NC(=O)CSc2cccc3cccnc23)c1 5.24%
C=CCOc1cccc(/C=N/NC(=O)C(OC)c2ccccc2)c1 (stereo not given) 7.19%
CCOc1ccc(/C=N/NC(=O)C(OC)c2ccccc2)cc1 (stereo not given) 3.79%
COc1ccc(C=NNC(=O)CCCC(=O)NN=Cc2ccc(OC)c(O)c2)cc1O 23%
CCCCc1nnc(NC(=O)CN2C(=O)C3CCCCC3C2=O)s1 (stereo not given) 6.64%
O=C(N/N=C\c1cn[nH]c1-c1ccccc1)c1ccc([N+](=O)[O-])cc1 9.27%
O=S(=O)(c1ccc(Cl)cc1)N1CCN(Cc2cccnc2)CC1 2.76%
Cc1c(C(=O)N2CCN(S(=O)(=O)c3ccccc3)CC2)oc2ccc(Br)cc12 2.23%
Cc1ccccc1SCC(=O)NCC(c1ccc(F)cc1)N1CCOCC1 (stereo not given) 8.44%
N#CC1(NC(=O)CN2CCc3ccccc3C2)CCCC1 -8.1%
C#CCN1C=CC(=O)[C@@H](OC(=O)Nc2ccc(C)cc2)[C@H]1c1ccccc1Br -0.32%
O=C(O)C1C2C=CC(C2)C1C(=O)NC1CCS(=O)(=O)C1 (stereo not given) 10.3%
O=C(NNC(=O)c1cccc(C(F)(F)F)c1)c1ccncc1 8.11%
Cc1cc(SCC(=O)Nc2ccc(O)cc2)n2ncc(-c3ccccc3)c2n1 4.14%
CC1(C)N=C(SCC(=O)Nc2ccc(Cl)cc2)C(c2ccc(Cl)cc2)=N1 2.66%
COc1cc(C(=O)NNC(=O)c2cc(=O)[nH]c3ccccc23)cc(OC)c1OC 5.5%
CCOc1ccc(/C=N/NC(=O)Nc2ccccc2)cc1 10.7%
COc1cc(/C=N/NC(=O)Nc2ccccc2)ccc1OC(C)=O 13.7%
